Here are results for 32 molecules from the supplement of paper PMC6763611.

The subject of the assay is Plasmodium falciparum NF54. Kind of assay: growth inhibition relative to untreated control; higher = more inhibition. As to conditions: 72 h. In a few lines: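 In dark 96-well half-area plates, each well held 100 μL of P. falciparum NF54 ring-stage culture at 1% parasitemia and 1% hematocrit. The cultures received a single test-compound dose of 5 μM or 1 μM and were kept at 37 °C for 72 h, in minimal RPMI either plain or enriched with folate (2.2 μM), pABA (7.3 μM), pHBA (7.3 μM), tyrosine (111 μM), phenylalanine (90 μM) and tryptophan. SYBR Green staining gave growth inhibition, expressed against untreated wells, with uninfected erythrocytes serving as the background.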

Where [1] appears, read: 1 µM, MM + chorismate end-products (CM screening medium).
Setting [2] is: 5 µM, MM + chorismate end-products (CM screening medium).

With `Nc1cccnc1Nc1ccc(Cl)cc1`, the growth inhibition reads like this: under setting [1], 32%; (1 µM, minimal medium (MM)) < 0%; under setting [2], 47.3%; (5 µM, minimal medium (MM)) 19.2%.

In the case of `CNC(=O)C1Cc2ccccc2N1C(=O)Cc1ccc(F)cc1` (stereo not drawn), the growth inhibition is, setting by setting: under setting [1], 10.9%; (1 µM, minimal medium (MM)) < 0%; under setting [2], < 0%; (5 µM, minimal medium (MM)) < 0%.

For the molecule `COc1cccc(CC(=O)N2CCC(n3c(C)nc4ccc(F)cc43)CC2)c1`, the growth inhibition under setting [1] was > 100%; the growth inhibition (1 µM, minimal medium (MM)) is > 100%; the growth inhibition under setting [2] is > 100%; the growth inhibition (5 µM, minimal medium (MM)) was 95.6%.

As for `N#Cc1nc(-c2ccccc2)oc1S(=O)(=O)c1ccc(Cl)cc1`, the growth inhibition under setting [1] turned out to be 43.4%; the growth inhibition (1 µM, minimal medium (MM)) amounted to 49.5%; the growth inhibition under setting [2] turned out to be 97.9%; the growth inhibition (5 µM, minimal medium (MM)) stood at 55%.

In the case of `O=C(c1ccco1)N(CCCn1ccnc1)c1nc2c(Cl)cccc2s1`, the growth inhibition under setting [1] was 13.2%; the growth inhibition (1 µM, minimal medium (MM)) worked out at 22.3%; the growth inhibition under setting [2] was > 100%; the growth inhibition (5 µM, minimal medium (MM)) turned out to be 92.8%.

As to `O=C(NC1CCN(c2ccnc3ccccc23)C1)c1cccc(C(F)(F)F)c1` (stereo not drawn), the growth inhibition under setting [1] worked out at 80.7%; the growth inhibition (1 µM, minimal medium (MM)) was > 100%; the growth inhibition under setting [2] was found to be 96.9%; the growth inhibition (5 µM, minimal medium (MM)) stood at 66.7%.

With `Cc1nn(C(=O)Nc2cccc(C(F)(F)F)c2)c(C)c1Sc1ncccn1`, the growth inhibition under setting [1] was 0.416%; the growth inhibition (1 µM, minimal medium (MM)) was < 0%; the growth inhibition under setting [2] came out at 80.1%; the growth inhibition (5 µM, minimal medium (MM)) came to 39.2%.

On to `CN1CCC(c2cc(-c3ccncc3)c(-c3ccc(F)cc3)[nH]2)CC1`, for which the growth inhibition is, setting by setting: under setting [1], 72.9%; (1 µM, minimal medium (MM)) 72.7%; under setting [2], 92.6%; (5 µM, minimal medium (MM)) 92.2%.

As for `CCc1ccc(C(NCc2nc(N)nc(N(C)C)n2)C(C)C)cc1` (stereo not drawn), the growth inhibition is 9.14% under setting [1]; < 0% (1 µM, minimal medium (MM)); 51.5% under setting [2]; 9.29% (5 µM, minimal medium (MM)).

Regarding `Cc1cccc(Cn2ccc(NC(=O)c3ccc4c(c3)OCO4)n2)c1`, the growth inhibition under setting [1] came to 18.2%; the growth inhibition (1 µM, minimal medium (MM)) worked out at 6.8%; the growth inhibition under setting [2] was determined as 12.8%; the growth inhibition (5 µM, minimal medium (MM)) amounted to 17.9%.

Turning to `O=C(NC1CC1)c1ccc(N2CCOc3ccc(Cl)cc32)s1`, the growth inhibition is, setting by setting: under setting [1], 91%; (1 µM, minimal medium (MM)) 82.1%; under setting [2], 95.1%; (5 µM, minimal medium (MM)) 91.5%.

`COc1cc(NC(=O)Cc2nn(C)c(=O)c3ccccc23)ccc1Cl`: the growth inhibition under setting [1] stood at 16.1%; the growth inhibition (1 µM, minimal medium (MM)) turned out to be 5.71%; the growth inhibition under setting [2] was 15.2%; the growth inhibition (5 µM, minimal medium (MM)) is < 0%.

As for `CC(C)(C)c1cnc(NC(=O)c2ccccc2O)s1`, the growth inhibition by setting is: under setting [1], 38.5%; (1 µM, minimal medium (MM)) 7.86%; under setting [2], 51.6%; (5 µM, minimal medium (MM)) 3.99%.

Turning to `CS(=O)(=O)Cc1nc2ccccc2oc1=O`, the growth inhibition runs as follows: under setting [1], < 0%; (1 µM, minimal medium (MM)) < 0%; under setting [2], < 0%; (5 µM, minimal medium (MM)) < 0%.

As for `COc1ccc(-c2nc(-c3cccc(NC(=O)Cc4ccc(F)cc4)c3)no2)cc1OC`, the growth inhibition was 46.5% under setting [1]; 42.7% (1 µM, minimal medium (MM)); 91.6% under setting [2]; 80.9% (5 µM, minimal medium (MM)).

Turning to `COc1ccc(-c2cnc3ccc(N4CCCC4)nn23)cc1OC`, the growth inhibition is, setting by setting: under setting [1], 79.9%; (1 µM, minimal medium (MM)) 78%; under setting [2], 96.8%; (5 µM, minimal medium (MM)) 82.4%.

Consider `Nc1ncnc2c1ncn2[C@@H]1O[C@H](COS(=O)(=O)NC(=O)c2ccccc2O)[C@@H](O)[C@H]1O`, for which the growth inhibition by setting is: under setting [1], 32.6%; (1 µM, minimal medium (MM)) < 0%; under setting [2], < 0%; (5 µM, minimal medium (MM)) < 0%.

In the case of `C[C@H]1c2cccc(O)c2C(=O)C2=C(O)[C@]3(O)C(=O)C(C(N)=O)=C(O)[C@@H](N(C)C)[C@@H]3[C@@H](O)[C@@H]21`, the growth inhibition is 50.6% under setting [1]; 50.7% (1 µM, minimal medium (MM)); 41% under setting [2]; < 0% (5 µM, minimal medium (MM)).

In the case of `Nc1ncc(-c2cn[nH]c2)cc1-c1nc2cc(Cl)cnc2[nH]1`, the growth inhibition by setting is: under setting [1], 97%; (1 µM, minimal medium (MM)) 97%; under setting [2], > 100%; (5 µM, minimal medium (MM)) 94.3%.

With `O=C(Nc1nc(-c2ccccn2)cs1)c1cncn1-c1ccccc1`, the growth inhibition under setting [1] is 25.9%; the growth inhibition (1 µM, minimal medium (MM)) is 7.24%; the growth inhibition under setting [2] was 65%; the growth inhibition (5 µM, minimal medium (MM)) is < 0%.

As to `O=C(Nc1ccnc(-c2cccnc2)n1)c1cc(C(F)(F)F)cc(C(F)(F)F)c1`, the growth inhibition is, setting by setting: under setting [1], 13.6%; (1 µM, minimal medium (MM)) 20.9%; under setting [2], 93.8%; (5 µM, minimal medium (MM)) 86.6%.

As to `CN1CCN(S(=O)(=O)c2ccc(-c3ccc4c(Nc5ccc6nn[nH]c6c5)ccnc4c3)cc2)CC1`, the growth inhibition was 89.7% under setting [1]; > 100% (1 µM, minimal medium (MM)); 92.9% under setting [2]; 95.1% (5 µM, minimal medium (MM)).

For the molecule `COc1cccc(OC)c1C(=O)Nc1ccc(Cl)c(-c2nc3ccccc3s2)c1`, the growth inhibition by setting is: under setting [1], 20.8%; (1 µM, minimal medium (MM)) < 0%; under setting [2], 22.9%; (5 µM, minimal medium (MM)) 29.8%.

Consider `CNC1C(OC2C(OC3C(O)C(O)C(N=C(N)N)C(O)C3N=C(N)N)OC(C)C2(O)C=O)OC(CO)C(O)C1O` (stereo not drawn), for which the growth inhibition is 20.4% under setting [1]; 29.2% (1 µM, minimal medium (MM)); < 0% under setting [2]; 8.51% (5 µM, minimal medium (MM)).

Regarding `CC(C)=CCC/C(C)=C/CNCCNC1C2CC3CC(C2)CC1C3` (stereo not drawn), the growth inhibition by setting is: under setting [1], 88.5%; (1 µM, minimal medium (MM)) 92.6%; under setting [2], > 100%; (5 µM, minimal medium (MM)) 91.3%.

On to `c1ccc(Oc2ccc(-c3cc(C4CCOCC4)[nH]n3)cc2)cc1`, for which the growth inhibition reads like this: under setting [1], 1.03%; (1 µM, minimal medium (MM)) < 0%; under setting [2], < 0%; (5 µM, minimal medium (MM)) < 0%.

For the molecule `c1coc(CNc2nc(N3CCCCC3)nc3ccccc23)c1`, the growth inhibition runs as follows: under setting [1], 68.6%; (1 µM, minimal medium (MM)) 35.7%; under setting [2], 67.2%; (5 µM, minimal medium (MM)) 67.2%.

As for `CC(Oc1ccccc1)C(=O)Nc1nc(-c2ccccn2)cs1` (stereo not drawn), the growth inhibition by setting is: under setting [1], < 0%; (1 µM, minimal medium (MM)) 38.4%; under setting [2], 68.6%; (5 µM, minimal medium (MM)) 38.2%.

With `COc1cc(Br)cc2cc(C(=O)Nc3cccc(C(F)(F)F)c3)c(=O)oc12`, the growth inhibition under setting [1] amounted to 11.9%; the growth inhibition (1 µM, minimal medium (MM)) was 6.95%; the growth inhibition under setting [2] was found to be 21.7%; the growth inhibition (5 µM, minimal medium (MM)) is < 0%.

On to `O=C(OCc1ccccc1)N1CCC(c2cc(-c3ccncc3)c(-c3ccc(F)cc3)[nH]2)CC1`, for which the growth inhibition stood at 62.4% under setting [1]; 62.7% (1 µM, minimal medium (MM)); 98.3% under setting [2]; 64.2% (5 µM, minimal medium (MM)).

With `N=C(N)c1ccc(OCCCCCOc2ccc(C(=N)N)cc2)cc1`, the growth inhibition under setting [1] turned out to be 98.6%; the growth inhibition (1 µM, minimal medium (MM)) came out at 96.8%; the growth inhibition under setting [2] was 99.4%; the growth inhibition (5 µM, minimal medium (MM)) is 94%.

Turning to `CCOc1ccccc1NC(C)C(=O)Nc1cc(C(F)(F)F)ccc1N1CCOCC1` (stereo not drawn), the growth inhibition worked out at 76% under setting [1]; 64.5% (1 µM, minimal medium (MM)); 91.6% under setting [2]; 96.1% (5 µM, minimal medium (MM)).
